The text below walks through data of PubChem BioAssay (Tox21).

A number with no mark means an inactive call. Records with an inconclusive call do not appear. Calls of active or inactive are those of the source. Unless noted, calls come from the whole dose curve; as a rule, active = well fitted curve in the direction sought with a large enough effect in the repeat runs; inconclusive = weak or mixed curves; inactive = flat fitted curve, though single readings scatter.

Assay [1] is described as follows: qHTS assay to test for compound auto fluorescence at 535 nm (green) in HEK293 cells (AID 720680). A general note: Quantitative high-throughput screening tests each substance at several concentrations.
Assay [2] is described as follows: qHTS assay to test for compound auto fluorescence at 460 nm (blue) in HEK293 cell free culture (AID 720681). Summed up: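 Blue fluorescence (Ex 405/Em 460 nm, triamterene-equivalent) was read immediately after pin transfer of compound or DMSO into medium (DMEM, 10% FBS) without cells.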
Assay [3] is described as follows: qHTS assay to test for compound auto fluorescence at 535 nm (green) in HEK293 cell free culture (AID 720682). Summed up: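 Measurement is a direct plate read of green fluorescence (485 nm in, 535 nm out) after compound addition to serum-supplemented DMEM lacking cells, with fluorescein used to express intensities.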
Assay [4] is described as follows: qHTS assay to test for compound auto fluorescence at 590 nm (red) in HEK293 cell free culture (AID 720683). Summed up: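 Red-channel autofluorescence of compounds in culture medium (DMEM, 10% FBS), no cells, measured at 540/590 nm. Rose Bengal sodium is the reference fluorophore for equivalence.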
Assay [5] in a line: qHTS assay to test for compound auto fluorescence at 590 nm (red) in HepG2 cell free culture (AID 720684). Summed up:
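Plate contents were MEM with 10% FBS plus test compound or DMSO, no cells. Fluorescence was recorded with 540 nm excitation and 590 nm emission.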

Assay [6] in a line: qHTS assay to test for compound auto fluorescence at 535 nm (green) in HepG2 cell free culture (AID 720686).
Assay [7] can be described thus: qHTS assay to test for compound auto fluorescence at 460 nm (blue) in HepG2 cells (AID 720687). A digest of the protocol: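 Blue-channel autofluorescence (Ex/Em 405/460 nm, triamterene-equivalent) was measured after 1 hr compound exposure at 37 C, 5% CO2. Cells were HepG2, plated overnight at 37 C in MEM plus 10% FBS.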
Assay [8] concerns the target Glucocorticoid receptor (Homo sapiens) (UniProt P04150). In words: qHTS assay to identify small molecule agonists of the glucocorticoid receptor (GR) signaling pathway (AID 720691; active = well fitted activation curve with a large enough effect in the signal ratio in the repeat runs, not every such curve was filed as active; the % refers to the signal ratio). As to conditions: GR-bla HeLa, beta-lactamase reporter ratio, 18 h; activation: at 62.4 µM (top of the series) unless noted. A digest of the protocol:
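GR-bla HeLa cells carrying a GRE-driven beta-lactamase reporter, exposed to compounds for 18 h at 37 C. Reporter activation read as fluorescence after 2 h with LiveBLAzer B/G FRET substrate at room temperature.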

The target is the same in assay [9]. In words: qHTS assay to identify small molecule antagonists of the glucocorticoid receptor (GR) signaling pathway (AID 720692; active = well fitted inhibition curve with a large enough effect in the signal ratio in the repeat runs, not every such curve was filed as active; the % refers to the signal ratio; note: potency is the fitted concentration of half-maximal effect). A digest of the protocol: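 GR-bla HeLa cells carrying a GRE-driven beta-lactamase reporter received compound after 4 h plating, then dexamethasone (5 nM final). After 18 h at 37C, the FRET substrate was loaded for 2 h at room temperature and fluorescence read.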

The nature of assay [10]: qHTS assay to test for compound auto fluorescence at 460 nm (blue) in HepG2 cell free culture (AID 720685). Summed up:
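Compound (23 nL) or DMSO pinned into cell-free MEM with 10% FBS; blue fluorescence read at 405/460 nm excitation/emission, expressed as auto-fluorescence equivalency to triamterene.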
% is set by controls: 0 for no effect and ±100 for the full control effect.

Sequence of Glucocorticoid receptor (Homo sapiens) (P04150 whole entry, looked up): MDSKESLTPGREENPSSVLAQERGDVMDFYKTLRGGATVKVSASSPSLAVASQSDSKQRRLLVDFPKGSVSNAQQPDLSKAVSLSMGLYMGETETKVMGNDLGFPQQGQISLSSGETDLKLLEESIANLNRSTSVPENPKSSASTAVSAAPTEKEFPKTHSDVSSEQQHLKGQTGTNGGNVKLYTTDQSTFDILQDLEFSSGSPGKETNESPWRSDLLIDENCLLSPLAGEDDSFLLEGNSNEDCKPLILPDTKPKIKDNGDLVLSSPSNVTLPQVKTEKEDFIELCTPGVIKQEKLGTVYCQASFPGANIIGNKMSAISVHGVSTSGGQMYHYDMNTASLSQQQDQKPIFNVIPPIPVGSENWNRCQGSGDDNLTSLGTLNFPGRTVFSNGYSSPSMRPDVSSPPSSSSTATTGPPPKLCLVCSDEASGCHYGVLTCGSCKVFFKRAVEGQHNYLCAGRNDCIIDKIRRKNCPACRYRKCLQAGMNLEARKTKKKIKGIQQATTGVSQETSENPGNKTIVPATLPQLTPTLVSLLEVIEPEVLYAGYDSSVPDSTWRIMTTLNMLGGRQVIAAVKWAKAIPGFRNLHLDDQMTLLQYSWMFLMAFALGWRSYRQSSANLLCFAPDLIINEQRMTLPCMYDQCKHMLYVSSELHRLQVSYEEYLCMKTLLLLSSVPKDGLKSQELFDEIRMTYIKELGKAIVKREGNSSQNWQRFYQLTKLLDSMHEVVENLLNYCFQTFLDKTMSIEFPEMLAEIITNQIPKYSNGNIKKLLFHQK

As to `C=CC(=O)OCCOc1ccccc1`, the molecule was classed as inactive in assay [1], in assay [2], in [3] and in assay [7]. In addition, the Potency result in assay [4], in assay [5], in assay [6] and in assay [8] was “inactive” each time. Further, in assay [9], the Potency is 21.9 µM (active).
As to `COc1cc2nc(N(C)CCCNC(=O)C3CCCO3)nc(N)c2cc1OC` (stereo not drawn), the fluorescence, % of fluorescein in [1] is -0.0302% [at 18.6 µM]. Moreover, the fluorescence, % of fluorescent control in assay [2] was -0.0154% [at 18.6 µM]; in assay [4], -0.206% [at 18.6 µM]; in assay [10], -0.0022% [at 18.6 µM]; in [7] it was 0.136% [at 18.6 µM]. Further, the activity change in assay [3] is -0.131% [at 18.6 µM]. Also, the fluorescence, % of Rose Bengal in assay [5] is -0.324% [at 18.6 µM]. Also, the Potency entry in [9] is “inactive”.
Regarding `O=C1C(O)=C(O)C(=O)C(O)=C1O`, the call in assay [1], in [2], in [3] and in assay [10] was inactive. Besides, the Potency result in assay [4], in assay [5], in [8] and in [9] was “inactive” throughout.
Turning to `CC(COCCO)OCCO` (stereo not drawn), the call in [1], in assay [2], in [3] and in [7] was inactive. In addition, the Potency result in assay [4] and in assay [5] was “inactive” each time.
Take `COc1ccc(C(=O)N2CCN(CC(=O)N3CCOCC3)CC2)cc1`: the result in [1], in assay [2], in assay [3] and in assay [7] was inactive. For the same molecule, the Potency result in assay [4], in assay [5] and in assay [6] was “inactive” throughout.
With `CCCCCCCCCCCCN1CCCCCC1=O`, the outcome in [1], in assay [2] and in assay [3] was inactive. For the same molecule, the Potency result in [4], in assay [5] and in assay [6] was “inactive” each time.
On to `CN(C)c1ccc(/C=C/c2ccc([N+](=O)[O-])cc2)cc1`, for which the fluorescence, % of fluorescein in assay [1] is 0.0174% [at 3.72 µM]. The figures for the fluorescence, % of fluorescent control in assay [2], in [4] and in assay [10] were -0.202% [at 3.72 µM], -0.187% [at 3.72 µM] and -0.0827% [at 3.72 µM], respectively. Also, the activity change in assay [3] is -0.151% [at 3.72 µM].
Turning to `CCCCCCCCCCCCCCOS(=O)(=O)O`, the outcome in assay [1], in assay [2], in assay [3] and in assay [10] was inactive. The Potency entry in assay [4], in assay [5] and in [9] was “inactive” in each case.
For `CCCCCCCCCc1ccc(OCCOCCO)cc1`, the molecule was classed as inactive in assay [1], in [2], in assay [3] and in assay [7]. In addition, the Potency result in assay [4], in [5] and in [8] was “inactive” in each case.
Take `CC(=O)c1cccc([N+](=O)[O-])c1`: the outcome in assay [1], in [2], in [3] and in assay [10] was inactive. Also, the Potency result in assay [4], in assay [5], in assay [8] and in assay [9] was “inactive” in each case.
For `NCC(=O)O`, the call in assay [1], in [2], in assay [3] and in [10] was inactive. For the same molecule, the Potency result in assay [4], in [5], in assay [8] and in assay [9] was “inactive” each time.
Consider `CC1(c2ccccc2)OC(C(=O)O)=CC1=O` (stereo not drawn), for which the molecule was classed as inactive in assay [1], in assay [2], in [3] and in assay [7]. In addition, the Potency result in assay [4], in assay [5] and in assay [6] was “inactive” in each case.
With `CCCCCCCCCCCC(=O)OC[C@@H](O)[C@H]1OC[C@H](OCCO)[C@H]1OCCO`, the result in assay [1], in assay [2], in [3] and in assay [7] was inactive. Besides, the Potency result in assay [4] and in assay [5] was “inactive” in each case.
On to `CCOCC(O)COc1ccc(NC(=O)CC[S+](C)C)cc1` (stereo not drawn), for which the outcome in assay [1], in assay [2], in [3], in [10] and in assay [7] was inactive. In addition, the Potency entry in assay [4], in assay [5], in assay [8] and in [9] was “inactive” each time.
Regarding `CCCCCCCC#N`, the outcome in [1], in [2], in assay [3] and in [7] was inactive. Also, the Potency result in assay [4], in [5], in [6] and in assay [9] was “inactive” in each case.
Consider `Nc1cccc(S(=O)(=O)c2cccc(N)c2)c1`, for which the molecule was called inactive in assay [1], in assay [2], in [3] and in assay [7]. Moreover, the Potency result in [4], in [5], in assay [6], in assay [8] and in [9] was “inactive” throughout.
For `OCCNCc1ccccc1`, the call in [1], in [2], in [3] and in assay [7] was inactive. Also, the Potency result in assay [4], in assay [5], in assay [8] and in [9] was “inactive” in each case.
As to `CN1CCC(N(Cc2cccs2)c2ccccc2)CC1`, the molecule was called inactive in [1], in assay [2], in assay [3] and in [7]. Besides, the Potency entry in assay [4], in [5], in assay [6] and in assay [8] was “inactive” each time.
Regarding `CCOC(=O)c1cccnc1`, the call in assay [1], in [2], in [3] and in [7] was inactive. Besides, the Potency result in assay [4], in assay [5], in assay [6], in assay [8] and in assay [9] was “inactive” each time.
As to `C=C(C)C(=O)OCCOCC`, the molecule was called inactive in assay [1], in [2], in assay [3] and in assay [7]. For the same molecule, the Potency result in assay [4], in assay [5], in assay [6] and in [8] was “inactive” throughout.
For the molecule `NCCCN1CCOCC1`, the result in assay [1], in assay [2], in assay [3] and in [7] was inactive. In addition, the Potency entry in [4], in assay [5], in assay [6], in [8] and in assay [9] was “inactive” throughout.
Regarding `CC1CCC(=O)C1=O` (stereo not drawn), the molecule was classed as inactive in assay [1], in assay [2], in assay [3] and in assay [7]. The Potency result in [4], in assay [5] and in assay [8] was “inactive” each time.
Regarding `C#C[C@]1(O)CC[C@H]2[C@@H]3CCc4cc(OC5CCCC5)ccc4[C@H]3CC[C@@]21C`, the call in [1], in [2] and in assay [3] was inactive. Also, the Potency entry in [4], in assay [5] and in assay [6] was “inactive” throughout.
On to `CCn1cc(C(=O)O)c(=O)c2cnc(N3CCNCC3)nc21`, for which the fluorescence, % of fluorescein in assay [1] is 0.0376% [at 18.6 µM]. The figures for the fluorescence, % of fluorescent control in [2], in assay [4] and in [7] were 6.27% [at 18.6 µM], -0.371% [at 18.6 µM] and -0.128% [at 18.6 µM], respectively. In addition, the activity change in assay [3] is 0.0637% [at 18.6 µM]. The fluorescence, % of Rose Bengal in assay [5] was -0.185% [at 18.6 µM]. Besides, the fluorescence, % of fluorescein control in [6] was 0.152% [at 18.6 µM].
As to `CCOC(=O)C1=C[C@]2(CC)CCCN3CCc4c(n1c1ccccc41)[C@@H]32`, the call in assay [1], in [2], in [3] and in assay [7] was inactive. The Potency result in assay [4], in [5], in assay [6], in assay [8] and in [9] was “inactive” each time.
On to `Cc1nn(C)c(Oc2ccccc2)c1/C=N/OCc1ccc(C(=O)OC(C)(C)C)cc1`, for which the molecule was called inactive in assay [1], in [2] and in [3]. The Potency result in assay [4], in assay [5] and in assay [6] was “inactive” each time.
In the case of `COc1cc(Cl)ccc1Oc1ccc(Cl)cc1Cl`, the result in [1], in assay [2], in assay [3] and in [7] was inactive. In addition, the Potency entry in assay [4], in [5], in assay [6] and in assay [8] was “inactive” throughout.
